Screening results as filed in PubChem BioAssay.
SW480 rereplic: DNA re-replication induction in SW480 cells; SW480 DNA re-replication, Hoechst DNA content imaging, 48 h; Potency, µM (highest dose often 46.1 µM), without a hit: at the top dose re-replication activation, usual class: activators; 340,000 tested, 1.8% active; AID 624297; also: % of control where 0% means no effect; nearly all actives have a fitted effect of over 55% in size
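First, 250 cells per well were seeded. Next, compound or vehicle (23 nL) was pinned in, plates sat 48 hr at 37 C. Finally Hoechst was added for 40 min before fluorescence scanning.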
KB-3-1 tox: KB-3-1 parental cell cytotoxicity. KB-3-1 viability, CellTiter-Glo ATP luminescence, 72 h. Potency, µM (highest dose often 46.1 µM), actives largely listed as cytotoxic. 400,000 tested, 1.4% active; also: % is scaled to controls: 0 for no effect and ±100 for the full control effect; nearly all actives have a fitted effect of over 60% in size
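Parental KB-3-1 viability, qHTS format: 72 h compound exposure, 37 °C; CellTiter-Glo; media-only wells and DMSO plates as controls; concentration-effect fits on corrected data.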
HT1080 IDH1KD tx: HT-1080 IDH1 knockdown cell toxicity (counter line). HT-1080 IDH1 knockdown viability, ATP luminescence, 48 h. AID 686971. 360,000 tested, 2% active. Potency, µM (series often up to 46.1 µM), without a hit: at the top dose activity, negative = toxicity, most hits filed as cytotoxic;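 also: 0% = DMSO wells and -100% = cell-free medium wells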
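Cytotoxicity counter-line: IDH1KD HT-1080, 48 h, CellTiter-Glo. Curves classed by r2, magnitude and activity.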
MCF10A rereplic: inducers of DNA re-replication in MCF 10A breast cells; MCF 10A DNA re-replication, Hoechst nuclear intensity, 48 h; Potency, µM (titrated, usually from 46.1 µM), without a hit: top-dose activity, positive = re-replication, usual class: activators; 350,000 tested, 2.9% active; AID 624296; also: % of control where 0% means no effect; nearly all actives have a fitted effect of over 50% in size
KB-V1 MDR tox: kills drug-selected multidrug resistant KB-V1 cells; KB-V1 MDR cells viability, CellTiter-Glo, 72 h; Potency, µM (highest dose often 46.1 µM), most hits filed as cytotoxic; 400,000 tested, 3.4% active; AID 1347076; also: % is scaled to controls: 0 for no effect and ±100 for the full control effect; nearly all actives have a fitted effect of over 60% in size
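Luminescent ATP read-out (CellTiter-Glo, 10 min) measures survival of drug-selected KB-V1 MDR cells after 72 h, 37 degrees C compound exposure. Medium: phenol-red-free DMEM, 10% FBS. Values from fitted concentration-response curves.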
HT1080-NT tox: kills 2HG-producing HT-1080-NT fibrosarcoma cells; HT-1080-NT fibrosarcoma viability, CellTiter-Glo ATP luminescence, 48 h; Potency, µM (series often up to 46.1 µM), for the others: at the highest dose activity, negative = less viability, usual class: cytotoxic; 360,000 tested, 1.6% active; AID 686970;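 also: NT is the 2HG producing partner of a matched IDH1 knockdown line; 0% = DMSO-treated cells and -100% = media-only wells without cells; nearly all actives have a fitted effect of over 55% in size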
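HT-1080-NT; 750 cells/well; 5% FBS RPMI; 48 h compound, 37 degrees C; CellTiter-Glo luminescence; curve fitting and curve-class assignment.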
* = called active by the depositor; i = inactive; ? = inconclusive; · = no result given; [ ] = another dose, or the depositor's remark. In the library only some 8% were active in any assay of this set; here they are far more common. Calls follow the shape of the dose curve; as a rule, active = well fitted curve in the direction sought with a large enough effect; inconclusive = small, poorly fitted or top-dose-only effect, or another doubt; inactive = no such curve, though single readings can be large; an effect the other way counts as inactive or inconclusive. Potency is read from the fitted curve at half-maximal effect.

SMILES | SW480 rereplic | KB-3-1 tox | HT1080 IDH1KD tx | MCF10A rereplic | KB-V1 MDR tox | HT1080-NT tox
O=C(CSc1ncccn1)N1CCN(Cc2ccccc2)CC1 | 1% | i | 16% | 8% | i | 10%
COC1=C(Nc2ccc(OC)cc2)C(=O)C(OC)=C(Nc2ccc(OC)cc2)C1=O | 0% | i | 14% | -2% | i | 6%
COc1ccc(-c2ccc(NS(=O)(=O)c3cccc([N+](=O)[O-])c3)cc2)nn1 | 1% | i | -3% | -1% | i | -7%
CN1CCN(CC(O)COc2ccc(C34CC5CC(CC(C5)C3)C4)cc2)CC1 (centres undefined) | ? | ? | 15µM* | 15µM* | ? | 18µM*
COc1ccc2c(c1)C1CC(C)(NC(=O)C1C(=O)c1ccccc1)O2 (centres undefined) | 3% | i | 0% | 1% | i | -7%
Cc1noc(C)c1COc1ccc(C(=O)NCCc2ccccn2)cc1 | 5% | i | 0% | 3.3µM* | i | 1%
Cc1cccc(NC(=O)c2n[nH]c([N+](=O)[O-])c2Br)c1C | 2% | ? | 26µM* | 10% | ? | ?
O=C(Nc1nc2nccc(-c3ccccc3)n2n1)C(Cl)(Cl)Cl | -3% | i | 18% | 0% | i | 15%
O=C(O)c1ccc(-c2ccc(/C=C3\NC(=O)N(Cc4ccc(Cl)cc4)C3=O)o2)cc1Cl | 7.3µM* | ? | ? | 11µM* | i | -13%
COc1cccc2[nH]c3c(N4CCCC(C)C4)ncnc3c12 (centres undefined) | -6% | i | -4% | 4% | 6.5µM* | 5%
Cc1ccsc1/C=C/C1=Cc2c(sc(NC(=O)CSc3n[nH]c(N)n3)c2C#N)C(C)(C)C1 | 15µM* | i | 13µM* | ? | i | 22µM*
O=C(Nc1ccc(F)cc1F)c1cccc2c1C(=O)N(C1CCCCC1)C2 | · | i | · | · | i | ·
CCNc1ccc(Br)cc(C(=O)/C=C/c2ccc3c(c2)OCO3)c1=O | ? | i | -5% | 18µM* | i | -4%
COc1ccccc1NC(=O)Cn1c(=O)n(Cc2ccccc2)c(=O)c2sc3ccccc3c21 | · | i | · | · | i | ·
COC(=O)c1sc(-c2ccccc2)cc1NC(=O)c1cccc(Cl)c1 | · | i | · | · | i | ·
CCc1ccc(NC(=O)C(C)OC(=O)c2ccc(NS(=O)(=O)c3ccc(C)c([N+](=O)[O-])c3)cc2)cc1 (centres undefined) | ? | 23µM* | ? | ? | ? | ?
c1ccc2c(Nc3nc(N4CCOCC4)c4ccccc4n3)cccc2c1 | ? | ? | 15µM* | 18µM* | ? | 21µM*
O=C1C=C(O)CC2(CCCCC2)C1 | · | i | 13% | · | i | ?
CCOC(=O)CN(C(=O)COc1nc(-c2ccccc2)cc(C)c1C#N)c1ccccc1C | ? | 3.7µM* | 21% | 14% | i | 0%
COCCn1cnc2c(c1=O)c1nc3ccccc3nc1n2/N=C/c1cccc(OC)c1 | ? | i | 5% | ? | ? | 8%
COC(=O)c1ccc(/C=C/c2nc3ccccc3c(=O)[nH]2)cc1 | -4% | i | -1% | 2% | i | 0%
CCCCN1C(=O)C(CC(=O)NC2CCCC2)CC(C(=O)N(C)C)=C1C (centres undefined) | · | i | 15% | · | i | 16%
CCC1(C)CC(C(N)=S)CCO1 (centres undefined) | -10% | i | 15% | 1% | i | 5%
Brc1ccc(-c2noc(COc3ccc4c(c3)CCC4)n2)o1 | -11% | i | -3% | 10% | i | -5%
COc1ccc(OC)c(N/C=C/C(=C(C#N)C#N)N(C)C)c1 | 0% | 16µM* | -19% | 10% | i | -27%
SMILES | SW480 rereplic | KB-3-1 tox | HT1080 IDH1KD tx | MCF10A rereplic | KB-V1 MDR tox | HT1080-NT tox
COc1ccc(C(=O)Nc2ccc(C(=O)OCC(=O)c3cccc4ccccc34)cc2)cc1 | -2% | i | 15% | -3% | i | 21%
Cc1cc(C)nc(SCNC(=O)c2ccccc2)n1 | 5.8µM* | i | 7.1µM* | ? | i | 5µM*
Cc1ccc2c(c1)[C@H]1[C@H](CO2)[C@H](c2ccccc2)[C@]2(C)C(=O)Nc3cc(F)c(F)cc3C(=O)N12 | 23µM* | ? | ? | 5.2µM* | i | ?
O=c1c2ccccc2nnn1COc1cccc(Cl)c1 | 0% | i | 6% | -2% | i | 10%
CCOC(=O)C1CCN(C(=S)Nc2cccc(C)c2)CC1 | 23% | i | 26% | 5% | i | 7%
O=C(NCCc1ccccc1)C(c1cccs1)N(C(=O)c1csnn1)C1CC1 (centres undefined) | 10% | i | -4% | -5% | i | 1%
COCCCn1c(=O)c2ccccc2n(Cc2ccc(C)cc2)c1=O | -2% | ? | 3% | 9% | i | 2%
Cc1ccc(Cl)cc1N1CCN(C(CC(C)C)c2nnnn2CC2CCCO2)CC1 (centres undefined) | -4% | ? | -5% | 2.9µM* | ? | -8%
N#Cc1c(N)[nH]c2ccc(Sc3ccccc3)cc12 | 4.1µM* | 2.3µM* | 7.3µM* | 0.92µM* | 3.3µM* | 3.3µM*
Cc1ccc(C)c(CN2CCC(CNC(=O)Nc3ccc(F)c(Cl)c3)CC2)c1 | 18µM* | ? | 18µM* | 26µM* | i | 26µM*
CC(C)C[C@H]1CN([C@@H](Cc2ccccc2)CN2CCC[C@@H]2CN2C(=O)C(=O)NC[C@@H]2Cc2ccc(O)cc2)C(=O)C(=O)N1CC1CCCCCC1 | · | i | ? | · | i | ?
COc1ccc(OC)c(NC(=O)c2cc(-c3cc(Cl)ccc3O)n[nH]2)c1 | ? | ? | ? | 15µM* | ? | -27%
COc1cc2c(cc1OC)CN(C(=O)c1ccc([N+](=O)[O-])o1)CC2 | 6.5µM* | i | ? | ? | ? | 13µM*
CCCCCCCCCCCC[n+]1ccc(/C=C/c2c[nH]c3ccccc23)c2ccccc21 | · | ? | · | · | i | ·
COCCn1c(-c2ccccc2)cnc1SCC(=O)Nc1cccc2ccccc12 | 8% | i | -6% | ? | 5.2µM* | -7%
COc1ccc(NC(=O)COc2cccc(-n3cnnn3)c2)cc1Cl | 6.5µM* | i | -18% | -5% | i | ?
COc1ccc(N(C(=O)Cn2cnc3ccccc32)C(C(=O)NC2CCCCC2)c2ccccc2)cc1 (centres undefined) | 23µM* | i | -29% | ? | i | ?
CN(C)CCCNC(=O)C(=O)Nc1ccc2c(c1)N(S(=O)(=O)c1cccs1)CCC2 | 2% | ? | 0% | ? | i | -2%
O=S(=O)(Nc1ccc2oc(-c3ccccc3)nc2c1)c1ccccc1 | ? | i | ? | 21µM* | i | ?
